This is part of a sample that, as a whole, favours compounds with a hit. Of some 79,000 tested, about 15% had one in any assay. Values without a mark were called inactive. Activity calls are given as the source filed them. Rule as the data show it: active = growth inhibition above about 70%; inactive = the rest.
Tests used:
[1] = NCI Yeast Anticancer Drug Screen. Data for the rad50 strain (AID 155);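 also: 0% = growth of vehicle-only cultures of the same strain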; conditions: S. cerevisiae rad50 strain growth inhibition, active compounds read high
Procedure, shortened: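 Yeast carrying a defined DNA repair defect were exposed to test compounds, and growth was compared with vehicle-treated controls to give percent inhibition.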

[2] = NCI Yeast Anticancer Drug Screen. Data for the mec2-1 strain (AID 157); conditions: S. cerevisiae mec2-1 strain, active compounds read high
Procedure, shortened: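 Using mec2-1 yeast: add compound, measure growth, express inhibition versus vehicle-treated cultures.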

[3] = NCI Yeast Anticancer Drug Screen. Data for the sgs1 mgt1 strain (AID 161);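 also: 0% = growth of cultures given vehicle only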; conditions: S. cerevisiae sgs1 mgt1 strain, active compounds read high
Procedure, shortened: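 Yeast cells carrying a defined DNA-repair defect were exposed to test compounds. Growth inhibition was measured relative to vehicle-treated controls.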

[4] = NCI Yeast Anticancer Drug Screen. Data for the cln2 rad14 strain (AID 165);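 also: 0% = growth equal to vehicle treated cultures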; conditions: S. cerevisiae cln2 rad14 strain, active compounds read high
Procedure, shortened: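 Yeast strain cln2 rad14, bearing defects in cell cycle control and DNA repair, serves as the test system; values reflect growth inhibition compared with vehicle.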

[5] = NCI Yeast Anticancer Drug Screen. Data for the bub3 strain (AID 167); conditions: S. cerevisiae bub3 mutant strain, active compounds read high
Procedure, shortened: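 Compounds were applied to a genetically altered yeast strain carrying a cell-cycle control defect. Growth inhibition was scored against vehicle-treated controls.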

[6] = NCI Yeast Anticancer Drug Screen. Data for the mlh1 rad18 strain (AID 175); conditions: S. cerevisiae mlh1 rad18 strain growth inhibition, active compounds read high
Procedure, shortened: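 Steps: expose repair-defective yeast to compound; measure growth; express inhibition against vehicle-treated controls.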

[7] = at 5.0 µM (retest, dose inferred, filed as 0.5)
[8] = at 50.0 µM (retest, dose inferred, filed as 5.0)

| Compound | growth inhibition [1, 7] | growth inhibition [1, 8] | growth inhibition ([1]; at 50.0 µM) | growth inhibition [2, 7] | growth inhibition [2, 8] | growth inhibition ([2]; at 50.0 µM) | growth inhibition [3, 7] | growth inhibition [3, 8] | growth inhibition ([3]; at 50.0 µM) | growth inhibition [4, 7] | growth inhibition [4, 8] | growth inhibition ([4]; at 50.0 µM) | growth inhibition [5, 7] | growth inhibition [5, 8] | growth inhibition ([5]; at 50.0 µM) | growth inhibition [6, 7] | growth inhibition [6, 8] | growth inhibition ([6]; at 50.0 µM) |
| --- | --- | --- | --- | --- | --- | --- | --- | --- | --- | --- | --- | --- | --- | --- | --- | --- | --- | --- |
| Nc1ccccc1SC(C[N+](=O)[O-])c1ccc2c(c1)OCO2 (stereo not given) | 82% (active) | 99% (active) | 98.8% (active) | 72% (active) | 100% (active) | 99% (active) | 69% | 99% (active) | 99% (active) | 45% | 99% (active) | 97% (active) | 80% (active) | 100% (active) | 98.5% (active) | 65% | 99% (active) | 99% (active) |
| O=c1c(-c2ccccc2)c1-c1ccccc1 | 7% | 92% (active) | 98.7% (active) | 4% | 95% (active) | 99.3% (active) | 8% | 90% (active) | 98.9% (active) | -2% | 96% (active) | 97.6% (active) | 5% | 91% (active) | 99.2% (active) | 1% | 96% (active) | 99% (active) |
| OCC1(O)OCC(O)C(O)C1O (stereo not given) | -3% | 72% (active) | 74.7% (active) | -2% | 68% | 80% (active) | 0% | 60% | 72.7% (active) | 7% | 29% | 58.8% | 1% | 69% | 72.1% (active) | -1% | 81% (active) | 79.5% (active) |
| N#CC(C#N)=Cc1ccc(Oc2ccccc2)cc1 | 2% | 31% | 88.2% (active) | -21% | 54% | 82.1% (active) | 13% | 56% | 58.9% | 25% | 62% | 66.3% | -6% | 90% (active) | 83.7% (active) | 2% | 77% (active) | 73.9% (active) |
| N#CC1Sc2ccccc2N1C(=O)Oc1ccccc1 (stereo not given) | 3% | 98% (active) | 98.8% (active) | 0% | 98% (active) | 98.7% (active) | 5% | 98% (active) | 98.8% (active) | 3% | 97% (active) | 98.2% (active) | 15% | 98% (active) | 99.1% (active) | 5% | 98% (active) | 98.8% (active) |
| Nc1ccc(S(=O)(=O)Nc2cc(Cl)cc(Cl)c2)cc1 | -4% | 92% (active) | 99.5% (active) | -4% | 100% (active) | 97.2% (active) | -4% | 99% (active) | 99.3% (active) | -15% | 99% (active) | 97.3% (active) | 3% | 99% (active) | 99.2% (active) | 1% | 99% (active) | 98.2% (active) |
| Oc1ccc(O)c2nc3ccccc3nc12 | 20% | 97% (active) | 50.8% | 3% | 97% (active) | 33.8% | 8% | 98% (active) | 24.1% | 2% | 98% (active) | -1.85% | 6% | 98% (active) | 68.2% | 24% | 97% (active) | 76.4% (active) |
| CCOC(=O)CC1=NC(=Nc2ccc(Cl)c(Cl)c2)SC1 | 0% | 95% (active) | 96.2% (active) | -3% | 98% (active) | 99% (active) | 0% | 98% (active) | 99.1% (active) | -5% | 94% (active) | 96.6% (active) | 4% | 98% (active) | 97.7% (active) | -2% | 98% (active) | 98.3% (active) |
| C(=C\c1ccc(-[n+]2nc(-c3ccccc3)nn2-c2ccccc2)cc1)/c1ccccc1 | 85% (active) | 98% (active) | 91.5% (active) | 81% (active) | 100% (active) | 93.4% (active) | 79% (active) | 100% (active) | 93.4% (active) | 54% | 99% (active) | 93.2% (active) | 86% (active) | 99% (active) | 92.3% (active) | 95% (active) | 99% (active) | 90.9% (active) |
| CCCCN(CCCC)C(=O)c1ccc(OC(=O)OCC)c(OC)c1 | 4% | 6% | 56.9% | 0% | 10% | 37% | 2% | 31% | 49.8% | 4% | 17% | 8.8% | 2% | 24% | 85.1% (active) | -2% | 29% | 17% |

Source: PubChem BioAssay (NCI)
